Test results reported in PubChem BioAssay.
A number with no mark means an inactive call. For some assays here: Entries with a potency or affinity are not part of this list. Calls of active or inactive are those of the source. Unless noted, no rule for the calls is given here.

Columns and labels:
[1] = antimalarial activity against Dd2 strain (AID 2302;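 active = growth inhibition above 50% at the single 2 µM test dose, taken to imply half-maximal potency below 2 µM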;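 also: 0% = DMSO untreated growth and 100% = chloroquine plus artemisinin killed control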); conditions: P. falciparum Dd2 in RBCs, LDH growth readout, 72 h; at 2 µM; hits give high values
[2] = human hepatoma cell viability loss – ATP luminescence, cytotoxicity control for P. falciparum antimalarial project, primary screen (AID 2303;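 active = inhibition above 50%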;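 also: 0% = DMSO wells and 100% = digitonin-killed cells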); conditions: HepG2 viability, 24-48 h, at 10 µM, hits give high values
[3] = target: L-lactate dehydrogenase (Plasmodium falciparum (isolate CDC / Honduras)) (UniProt Q27743); experiment: PfLDH activity inhibition – cell lysate, 3D7 strain, counter-screen for P. falciparum growth inhibition project (AID 2304);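 also: 0% = vehicle and 100% = reference inhibitor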; conditions: P. falciparum 3D7 crude extract, LDH APAD/NBT absorbance; at 2 µM; hits give high values
L-lactate dehydrogenase (Plasmodium falciparum (isolate CDC / Honduras)), sequence (Q27743 whole entry, looked up): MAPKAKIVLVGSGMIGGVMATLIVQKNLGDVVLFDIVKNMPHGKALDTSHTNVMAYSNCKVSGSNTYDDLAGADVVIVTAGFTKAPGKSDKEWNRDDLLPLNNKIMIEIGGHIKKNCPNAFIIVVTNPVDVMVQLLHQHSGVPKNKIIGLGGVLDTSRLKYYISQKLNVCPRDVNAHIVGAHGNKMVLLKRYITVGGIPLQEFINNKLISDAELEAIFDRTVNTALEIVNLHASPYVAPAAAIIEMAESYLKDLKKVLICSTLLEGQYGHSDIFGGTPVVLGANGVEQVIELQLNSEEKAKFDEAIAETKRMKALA

[4] = inhibition of 3D7 malaria parasite growth – strain 3D7 (AID 2306);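 also: 0% = DMSO wells and 100% = chloroquine plus artemisinin control wells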; conditions: P. falciparum 3D7 erythrocytic growth, LDH absorbance, 72 h; at 2 µM; hits give high values
[5] = target: Calcium-dependent protein kinase 1 (Plasmodium falciparum (isolate 3D7)) (UniProt P62344); experiment: PfCDPK1 kinase inhibitors, biochemical, TCAMS library (AID 1159585; cut-off not given, nearly all actives have IC50 up to about 0.98 µM;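 also: inhibitors leave more ATP so luminescence rises with inhibition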); conditions: recombinant PfCDPK1, Kinase-Glo ATP depletion luminescence
Calcium-dependent protein kinase 1 (Plasmodium falciparum (isolate 3D7)), sequence (P62344 whole entry, looked up): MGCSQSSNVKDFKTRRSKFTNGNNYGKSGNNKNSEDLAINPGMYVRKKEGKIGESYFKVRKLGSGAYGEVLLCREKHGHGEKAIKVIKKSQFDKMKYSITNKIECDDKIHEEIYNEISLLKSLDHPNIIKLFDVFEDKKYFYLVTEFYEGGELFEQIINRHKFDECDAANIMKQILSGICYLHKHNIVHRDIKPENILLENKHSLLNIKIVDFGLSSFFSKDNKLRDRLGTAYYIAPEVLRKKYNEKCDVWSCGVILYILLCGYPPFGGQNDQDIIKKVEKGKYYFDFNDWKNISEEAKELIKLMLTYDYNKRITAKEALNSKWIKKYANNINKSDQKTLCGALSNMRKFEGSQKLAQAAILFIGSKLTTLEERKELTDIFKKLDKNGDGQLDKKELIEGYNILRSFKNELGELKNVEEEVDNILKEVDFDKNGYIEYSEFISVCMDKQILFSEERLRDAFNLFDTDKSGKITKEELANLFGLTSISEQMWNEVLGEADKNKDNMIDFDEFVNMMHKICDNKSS

[6] = target: Plasmodium falciparum protein kinase 6 (PK6, PF3D7_1337100) (UniProt Q8IDW1); experiment: PfPK6 kinase inhibitors, biochemical, TCAMS library (AID 1159586); conditions: recombinant PfPK6, Kinase-Glo ATP depletion luminescence
Plasmodium falciparum protein kinase 6 (PK6, PF3D7_1337100), sequence (Q8IDW1 1-305): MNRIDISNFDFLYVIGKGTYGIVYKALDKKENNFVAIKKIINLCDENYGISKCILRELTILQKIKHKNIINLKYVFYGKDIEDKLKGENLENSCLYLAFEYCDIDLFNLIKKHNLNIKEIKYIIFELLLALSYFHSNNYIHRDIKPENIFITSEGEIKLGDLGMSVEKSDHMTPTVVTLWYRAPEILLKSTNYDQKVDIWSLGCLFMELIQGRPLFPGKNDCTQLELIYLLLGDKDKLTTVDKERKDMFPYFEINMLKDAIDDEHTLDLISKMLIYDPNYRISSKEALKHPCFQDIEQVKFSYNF

[7] = target: Protein kinase 7 (PK7), Plasmodium falciparum 3D7 (PF3D7_0213400) (UniProt Q7YTF7); experiment: inhibition of Plasmodium PK7 catalytic activity – biochemical, TCAMS antimalarial set, Kinase-Glo luminescence (AID 1159587); conditions: recombinant PfPK7, Kinase-Glo ATP depletion luminescence
Protein kinase 7 (PK7), Plasmodium falciparum 3D7 (PF3D7_0213400), sequence (Q7YTF7 1-343): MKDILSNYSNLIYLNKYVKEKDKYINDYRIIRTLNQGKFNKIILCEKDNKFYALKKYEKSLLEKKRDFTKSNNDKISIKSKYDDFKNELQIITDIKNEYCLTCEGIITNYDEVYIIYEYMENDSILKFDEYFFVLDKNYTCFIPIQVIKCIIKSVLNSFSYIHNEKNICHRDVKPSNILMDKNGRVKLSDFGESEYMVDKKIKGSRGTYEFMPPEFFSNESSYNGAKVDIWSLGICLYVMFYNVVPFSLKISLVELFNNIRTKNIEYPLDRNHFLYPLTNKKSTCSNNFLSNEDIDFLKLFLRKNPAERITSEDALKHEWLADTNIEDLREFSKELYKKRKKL

[8] = target: Calcium-dependent protein kinase 4 (Plasmodium falciparum (isolate 3D7)) (UniProt Q8IBS5); experiment: PfCDPK4 kinase inhibitors, biochemical, TCAMS library (AID 1159588; cut-off not given, nearly all actives have IC50 up to about 0.91 µM); conditions: recombinant PfCDPK4, Kinase-Glo ATP depletion luminescence
Calcium-dependent protein kinase 4 (Plasmodium falciparum (isolate 3D7)), sequence (Q8IBS5 whole entry, looked up): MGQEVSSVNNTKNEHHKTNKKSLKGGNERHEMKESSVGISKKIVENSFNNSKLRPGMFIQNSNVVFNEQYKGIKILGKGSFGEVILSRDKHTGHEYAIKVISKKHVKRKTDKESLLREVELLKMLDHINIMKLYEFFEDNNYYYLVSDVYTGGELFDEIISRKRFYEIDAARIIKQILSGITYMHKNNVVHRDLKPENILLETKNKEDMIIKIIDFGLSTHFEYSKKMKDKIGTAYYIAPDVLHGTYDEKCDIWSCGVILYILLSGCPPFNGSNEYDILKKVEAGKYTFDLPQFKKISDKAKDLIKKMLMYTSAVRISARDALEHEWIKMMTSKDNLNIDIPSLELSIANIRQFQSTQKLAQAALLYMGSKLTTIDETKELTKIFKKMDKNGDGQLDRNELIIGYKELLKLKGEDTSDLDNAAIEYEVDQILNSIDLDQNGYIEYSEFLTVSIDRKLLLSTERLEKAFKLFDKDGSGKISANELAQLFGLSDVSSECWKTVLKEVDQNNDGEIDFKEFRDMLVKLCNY

Structure (SMILES)	growth inhibition [1]	inhibition [2]	inhibition [3]	growth inhibition [4]	outcome [5]	outcome [6]	outcome [7]	outcome [8]
Cc1cc(C(=O)OCC(N)=O)c(C)n1-c1ccc(F)cc1	96% (active)	-12%	1%	97% (active)	inactive	inactive	inactive	inactive
CCOC(=O)c1cn(CC)c2cc(OCc3ccccc3)ccc2c1=O	96% (active)	2%	2%	97% (active)	inactive	inactive	inactive	inactive
CCOc1c(Br)cc(Cl)cc1CNCCCNc1nc2ccccc2[nH]1	3%	27%	-2%	98% (active)	inactive	inactive	inactive	inactive
CCCC(CNCc1ccccc1)CNc1cc(=O)c2ccccc2[nH]1 (stereo not given)	21%	2%	3%	86% (active)	inactive	inactive	inactive	inactive
COc1cccc(NC(=O)Nc2cc(C)nc3ccccc23)c1	48%	2%	-1%	100% (active)	inactive	inactive	inactive	inactive
CCN(CC)CCN(Cc1ccc(-c2ccc(C(F)(F)F)cc2)cc1)C(=O)Cn1c(CCc2cccc(F)c2F)cc(=O)cc1-c1ccccc1	64% (active)	33%	-2%	94% (active)	inactive	inactive	inactive	inactive
COc1cc(Nc2ccnc3cc(-c4nccs4)ccc23)ccc1OCCCc1nc2ccccc2[nH]1	68% (active)	100% (active)	5%	100% (active)	inactive	inactive	inactive	inactive
COc1ccc(CNCc2ccc(-c3ccc(-c4nc5c(C)cccc5[nH]4)s3)cc2)cc1	89% (active)	54% (active)	3%	100% (active)	inactive	inactive	inactive	inactive
N/C(=N/C(=NCCCCCCN=C(/N=C(/N)Nc1ccc(Cl)cc1)N1CCCCC1)N1CCCCC1)Nc1ccc(Cl)cc1	98% (active)	-7%	0%	100% (active)	inactive	inactive	inactive	inactive
COCCNCc1cccc(-c2cc3nccc(Nc4ccc(Oc5ccccc5)cc4)c3cc2Cl)c1	99% (active)	-8%	1%	99% (active)	inactive	inactive	inactive	inactive
N#Cc1c(N)n(CCc2ccc(F)cc2)c2nc3ccccc3nc12	36%	8%	-1%	92% (active)	inactive	inactive	inactive	inactive
CCNc1cc(C(=O)N[C@@H](Cc2ccccc2)[C@H](O)CNC(C)(C)CCCC(C)C)c(F)c(N2CCCS2(=O)=O)c1	97% (active)	-2%	-4%	98% (active)	inactive	inactive	inactive	inactive
O=C(Nc1cc(Cl)cc(Cl)c1)c1cc(Cl)c(=O)n(Cc2ccc(Cl)cc2)c1	57% (active)	7%	7%	89% (active)	inactive	inactive	inactive	inactive
Cc1cccc(-c2nc(Nc3ccncc3)c3ccc([N+](=O)[O-])cc3n2)n1	13%	-9%	-1%	87% (active)	inactive	inactive	inactive	inactive
O=C(Nc1ccc(Cl)c(Cl)c1)N1CCC(NCc2cccc([N+](=O)[O-])c2)CC1	12%	8%	2%	97% (active)	inactive	inactive	inactive	inactive
CCCC[C@@H](C(=O)NCCc1ccc(Cl)cc1)N1C(=O)CCC1C(=O)Nc1ccc(Cl)c(Cl)c1 (stereo not given in full)	2%	4%	2%	95% (active)	inactive	inactive	inactive	inactive
Cn1cccc1C(=O)NCC(CCNc1cc(=O)c2ccccc2[nH]1)NCc1cc(Br)cc(Br)c1 (stereo not given)	52% (active)	-3%	-2%	92% (active)	inactive	inactive	inactive	inactive
CCc1cn2c3c(cc(C(=O)N[C@@H](Cc4ccccc4)[C@H](O)CNCc4ccc(C)cc4)cc13)N(C)S(=O)(=O)CC2	98% (active)	-4%	5%	99% (active)	inactive	inactive	inactive	inactive
COc1ccc(C(=O)NCc2ccccc2-c2ccc(C(C)(C)C)cc2)cc1O	97% (active)	10%	1%	99% (active)	inactive	inactive	inactive	inactive
COc1ccc2nccc([C@@H](O)CN3CCC(NC(=O)Cc4ccc(Br)c5ccccc45)CC3)c2c1	40%	10%	-2%	98% (active)	inactive	inactive	inactive	inactive

Structure (SMILES)	growth inhibition [1]	inhibition [2]	inhibition [3]	growth inhibition [4]	outcome [5]	outcome [6]	outcome [7]	outcome [8]
O=C(/C=C/c1cccc(Cl)c1)Nc1ccc2nc(CN3CCCC3)ccc2c1	42%	47%	4%	99% (active)	inactive	inactive	inactive	inactive
CC1(C)N=C(N)N=C(N)N1OCCCc1ccccc1	94% (active)	64% (active)	1%	96% (active)	inactive	inactive	inactive	inactive
CC(C)CN1C(=O)c2ccccc2C(C(=O)Nc2cccc(C#N)c2)C1c1cccs1 (stereo not given)	100% (active)	11%	-4%	101% (active)	inactive	inactive	inactive	inactive
CCc1cn2c3c(cc(C(=O)N[C@@H](Cc4cc(F)cc(F)c4)[C@H](O)CNC4CCOCC4)cc13)N(C)S(=O)(=O)CC2	98% (active)	1%	-7%	98% (active)	inactive	inactive	inactive	inactive
COc1cc(-c2nc(-c3ccccc3)c(-c3ccc([N+](=O)[O-])cc3)[nH]2)cc(OC)c1O	56% (active)	7%	-3%	98% (active)	inactive	inactive	inactive	inactive
O=C(N[C@@H](Cc1ccccc1)C(=O)NC1CCCCCC1)c1ccc(O)c(-c2cccc(C(F)(F)F)c2)c1	70% (active)	-10%	-1%	98% (active)	inactive	inactive	inactive	inactive
CC(C)Oc1ccc(CCCON2C(N)=NC(N)=NC2(C)C)cc1	94% (active)	66% (active)	0%	96% (active)	inactive	inactive	inactive	inactive
Clc1ccc2c(NN=Cc3ccccc3)ccnc2c1	94% (active)	-6%	-3%	100% (active)	inactive	inactive	inactive	inactive
O=C(/C=C/c1ccc(Cl)c(Cl)c1)N1CCC(CCN2CCc3[nH]c4ccccc4c3C2)CC1	-1%	22%	-3%	96% (active)	inactive	inactive	inactive	inactive
FC(F)(F)c1ccc2nc(-c3ccc(-c4cccc(CNCC5CCCO5)c4)cc3)[nH]c2c1 (stereo not given)	100% (active)	36%	-5%	101% (active)	inactive	inactive	inactive	inactive
CCN(CC)CCN(Cc1ccc(-c2ccc(C#N)cc2)cc1)C(=O)Cn1c(CCc2cccc(F)c2F)nc(=O)c2ccccc21	46%	31%	-1%	100% (active)	inactive	inactive	inactive	inactive
COc1cc(NC(=O)/C=C/c2cccc3ccoc23)ccc1OCCN(C(C)C)C(C)C	5%	22%	2%	90% (active)	inactive	inactive	inactive	inactive
Cc1cc(N)c2cc(NC(=O)c3cccc(C(=O)Nc4ccc5nc(C)cc(N)c5c4)c3)ccc2n1	92% (active)	9%	4%	94% (active)	inactive	inactive	inactive	inactive
CCN1CCN(c2cc(C)c3cc(NC(=O)c4cncc(Br)c4)ccc3n2)CC1	63% (active)	3%	3%	97% (active)	inactive	inactive	inactive	inactive
CN1CCN(CC(=O)Nc2cccc(-c3ccc(-c4nc5ccc(F)cc5[nH]4)cc3)c2)CC1	98% (active)	20%	6%	101% (active)	inactive	inactive	inactive	inactive
Cc1cccc2[nH]c(-c3cccc(-c4cccc(NC(=O)N[C@@H]5C[C@H]5c5ccccc5)c4)c3)nc12	28%	-4%	-1%	98% (active)	inactive	inactive	inactive	inactive
COc1cc(C(=O)NC2CCN(Cc3ccccc3)CC2)ccc1-c1cc2cc(Cl)c(Cl)cc2[nH]1	101% (active)	33%	5%	102% (active)	inactive	inactive	inactive	inactive
O=C(/C=C/c1ccc(I)cc1)NCCCCCN1CCC(c2c[nH]c3ccccc23)CC1	2%	43%	-4%	95% (active)	inactive	inactive	inactive	inactive
NC1CCCN(Cc2cccc(-c3ccc(-c4nc5ccccc5[nH]4)s3)c2)C1 (stereo not given)	88% (active)	21%	-2%	98% (active)	inactive	inactive	inactive	inactive
CCN1CCN(CCCNc2c3ccc(Cl)cc3nc3ccc(O)cc23)CC1	1%	32%	-3%	103% (active)	inactive	inactive	inactive	inactive
